Where “and” joins values, the source holds several entries; their conditions need not be identical. Equal values may be shown once. For some of these results: Entries with a potency or affinity are not part of this list.
Columns and labels:
Parameters in all cases: scale not given: direction of the effect not stated beside the values
[1] = target: Protein translocase subunit SecA (Escherichia coli (strain K12)) (UniProt P10408); experiment: Assay to Identify E. coli SecA ATPase Inhibitors; assay type: functional; conditions: 30 µM
Protein translocase subunit SecA (Escherichia coli (strain K12)), sequence (P10408 whole entry): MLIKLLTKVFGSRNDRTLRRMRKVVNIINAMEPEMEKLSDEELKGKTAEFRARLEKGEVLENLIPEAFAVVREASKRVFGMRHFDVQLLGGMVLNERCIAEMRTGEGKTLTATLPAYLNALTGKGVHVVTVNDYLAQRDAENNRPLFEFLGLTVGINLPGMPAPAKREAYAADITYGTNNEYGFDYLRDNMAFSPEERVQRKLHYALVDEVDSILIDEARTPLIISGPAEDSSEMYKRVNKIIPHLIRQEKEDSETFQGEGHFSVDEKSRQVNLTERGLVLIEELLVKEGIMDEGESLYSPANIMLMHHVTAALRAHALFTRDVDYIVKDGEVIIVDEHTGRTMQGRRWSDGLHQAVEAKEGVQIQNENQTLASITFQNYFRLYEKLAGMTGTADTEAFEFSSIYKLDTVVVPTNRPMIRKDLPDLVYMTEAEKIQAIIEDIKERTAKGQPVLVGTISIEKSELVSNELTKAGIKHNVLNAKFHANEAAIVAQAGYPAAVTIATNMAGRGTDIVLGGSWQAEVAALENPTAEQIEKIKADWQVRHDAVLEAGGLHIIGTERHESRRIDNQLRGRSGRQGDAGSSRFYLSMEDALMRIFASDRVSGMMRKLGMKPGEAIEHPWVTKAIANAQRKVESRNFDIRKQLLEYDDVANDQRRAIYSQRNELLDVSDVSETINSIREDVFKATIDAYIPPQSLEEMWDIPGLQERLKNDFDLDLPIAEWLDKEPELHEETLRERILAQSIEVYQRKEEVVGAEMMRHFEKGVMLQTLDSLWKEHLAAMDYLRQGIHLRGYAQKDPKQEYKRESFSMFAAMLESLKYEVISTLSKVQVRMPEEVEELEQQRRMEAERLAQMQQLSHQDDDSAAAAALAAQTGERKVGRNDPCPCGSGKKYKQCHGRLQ

[2] = target: T1, Ubiquitin-activating enzyme e1, putative (Leishmania donovani (strain BPK282A1)) (UniProt E9BSI1); experiment: Leishmania donovani Ubiquitin Activating Enzyme (LdE1); assay type: functional; conditions: 30 µM
T1 sequence (whole entry): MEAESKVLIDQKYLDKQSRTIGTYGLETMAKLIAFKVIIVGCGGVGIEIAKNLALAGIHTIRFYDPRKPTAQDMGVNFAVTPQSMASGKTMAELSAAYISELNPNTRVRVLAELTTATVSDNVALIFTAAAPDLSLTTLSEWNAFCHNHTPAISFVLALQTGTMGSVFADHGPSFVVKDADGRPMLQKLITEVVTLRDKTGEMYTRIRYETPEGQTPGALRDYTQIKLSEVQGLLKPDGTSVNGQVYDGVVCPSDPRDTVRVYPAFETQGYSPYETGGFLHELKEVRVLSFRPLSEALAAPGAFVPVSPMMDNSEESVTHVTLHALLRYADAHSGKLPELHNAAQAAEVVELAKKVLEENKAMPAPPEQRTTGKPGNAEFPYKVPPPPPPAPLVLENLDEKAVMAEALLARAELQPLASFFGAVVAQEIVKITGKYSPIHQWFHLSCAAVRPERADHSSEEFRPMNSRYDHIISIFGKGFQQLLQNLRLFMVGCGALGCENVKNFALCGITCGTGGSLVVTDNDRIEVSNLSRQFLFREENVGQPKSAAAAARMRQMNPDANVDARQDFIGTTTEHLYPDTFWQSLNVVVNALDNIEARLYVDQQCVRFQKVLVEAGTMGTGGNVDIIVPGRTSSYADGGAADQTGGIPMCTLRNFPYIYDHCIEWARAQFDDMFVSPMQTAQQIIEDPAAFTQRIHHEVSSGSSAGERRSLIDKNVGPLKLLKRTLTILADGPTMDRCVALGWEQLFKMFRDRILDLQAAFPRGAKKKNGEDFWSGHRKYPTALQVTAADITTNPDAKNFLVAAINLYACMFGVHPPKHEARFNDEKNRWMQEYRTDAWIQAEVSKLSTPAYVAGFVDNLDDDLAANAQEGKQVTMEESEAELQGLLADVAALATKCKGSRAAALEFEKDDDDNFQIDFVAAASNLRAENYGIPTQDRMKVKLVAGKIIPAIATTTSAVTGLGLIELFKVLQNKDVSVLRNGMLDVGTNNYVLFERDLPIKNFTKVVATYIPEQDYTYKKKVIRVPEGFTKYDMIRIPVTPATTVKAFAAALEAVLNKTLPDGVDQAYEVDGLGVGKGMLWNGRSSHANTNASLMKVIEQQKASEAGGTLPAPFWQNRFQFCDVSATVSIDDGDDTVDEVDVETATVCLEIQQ

[3] = target: AMP-activated protein kinase, AMPK (Homo sapiens) (UniProt P54646+O43741+P54619+Q9UGJ0+Q9Y478+Q13131+Q9UGI9); experiment: AMP-dependent Kinase enzyme assay. An in vitro enzyme assay that detects ADP turnover that is directly proportional to AMPK activity. This uses naive AMPK that is activated during the assay with MK-8722; assay type: functional; conditions: 30 µM
[4] = target: Sialic acid-binding Ig-like lectin 9 (Homo sapiens) (UniProt Q9Y336); experiment: Hs-Siglec9 ALPHAscreen SOP 20170721; conditions: 10 µM
Sialic acid-binding Ig-like lectin 9 (Homo sapiens), sequence (Q9Y336 whole entry): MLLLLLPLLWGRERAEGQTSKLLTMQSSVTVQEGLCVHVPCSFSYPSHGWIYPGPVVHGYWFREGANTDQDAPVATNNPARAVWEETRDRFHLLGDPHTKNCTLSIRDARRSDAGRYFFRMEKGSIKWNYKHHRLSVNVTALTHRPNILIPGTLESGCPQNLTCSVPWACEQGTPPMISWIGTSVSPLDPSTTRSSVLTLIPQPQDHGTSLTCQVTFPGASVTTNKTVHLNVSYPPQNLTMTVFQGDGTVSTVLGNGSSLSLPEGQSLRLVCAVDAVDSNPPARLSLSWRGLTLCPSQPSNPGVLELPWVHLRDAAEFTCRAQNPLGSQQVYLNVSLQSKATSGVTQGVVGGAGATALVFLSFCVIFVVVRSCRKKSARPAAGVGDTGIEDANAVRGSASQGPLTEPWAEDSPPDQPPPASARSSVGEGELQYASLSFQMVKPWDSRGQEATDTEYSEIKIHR

Trypanosoma cruzi = experiment: Trypanosoma cruzi phosphomannomutase and mannose-1-phosphate guanylyltransferase assay; assay type: functional; conditions: 10 µM
[5] = target: T2, Arginase-2, mitochondrial (Homo sapiens) (UniProt P78540); experiment: in vitro enzyme assay to detect the production of urea directly proportional to the activity of Arginase II; assay type: functional; conditions: 33.3 µM; also: in the data most compounds retested in dose-response had high values
T2 sequence (whole entry): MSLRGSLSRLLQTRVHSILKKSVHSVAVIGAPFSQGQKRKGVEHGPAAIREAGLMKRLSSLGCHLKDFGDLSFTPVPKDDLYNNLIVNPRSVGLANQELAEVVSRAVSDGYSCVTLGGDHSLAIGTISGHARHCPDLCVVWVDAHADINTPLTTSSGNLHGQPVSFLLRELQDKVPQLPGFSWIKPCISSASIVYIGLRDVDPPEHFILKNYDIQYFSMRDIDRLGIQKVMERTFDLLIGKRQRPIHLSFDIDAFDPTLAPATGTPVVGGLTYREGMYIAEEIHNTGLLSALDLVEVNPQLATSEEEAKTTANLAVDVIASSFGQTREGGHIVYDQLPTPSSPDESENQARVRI

[6] = target: T3, Proteasome subunit beta (Trypanosoma cruzi) (UniProt O96673); experiment: Trypanosoma cruzi proteasome chymotrypsin-like activity (TcProtChymo) assay.; also: in the data most compounds retested in dose-response had high values; assay type: functional; conditions: 9.37 µM
T3 sequence (whole entry): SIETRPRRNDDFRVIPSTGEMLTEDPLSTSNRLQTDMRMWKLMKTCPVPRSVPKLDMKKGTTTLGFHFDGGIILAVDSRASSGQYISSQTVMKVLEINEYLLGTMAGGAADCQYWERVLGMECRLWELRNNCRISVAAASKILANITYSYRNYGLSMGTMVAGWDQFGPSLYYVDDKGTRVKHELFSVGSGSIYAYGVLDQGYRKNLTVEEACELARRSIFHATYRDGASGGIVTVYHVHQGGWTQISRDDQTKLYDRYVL

Homo sapiens = organism: Homo sapiens; experiment: To identify inhibition of the IFN signalling (Jak-Stat) pathway via expression of an eGFP reporter gene under the control of an IFN-stimulated response element (ISRE) containing MxA promoter.; assay type: functional; conditions: 30 µM
[7] = target: T4, Tyrosyl-tRNA synthetase, putative (Trypanosoma cruzi (strain CL Brener)) (UniProt Q4DSP6); experiment: Trypanosoma cruzi tyrosyl tRNA synthetase (TcYRS) _High Tyrosine SOP; assay type: functional; conditions: 30 µM; also: in the data most compounds retested in dose-response had high values
T4 sequence (whole entry): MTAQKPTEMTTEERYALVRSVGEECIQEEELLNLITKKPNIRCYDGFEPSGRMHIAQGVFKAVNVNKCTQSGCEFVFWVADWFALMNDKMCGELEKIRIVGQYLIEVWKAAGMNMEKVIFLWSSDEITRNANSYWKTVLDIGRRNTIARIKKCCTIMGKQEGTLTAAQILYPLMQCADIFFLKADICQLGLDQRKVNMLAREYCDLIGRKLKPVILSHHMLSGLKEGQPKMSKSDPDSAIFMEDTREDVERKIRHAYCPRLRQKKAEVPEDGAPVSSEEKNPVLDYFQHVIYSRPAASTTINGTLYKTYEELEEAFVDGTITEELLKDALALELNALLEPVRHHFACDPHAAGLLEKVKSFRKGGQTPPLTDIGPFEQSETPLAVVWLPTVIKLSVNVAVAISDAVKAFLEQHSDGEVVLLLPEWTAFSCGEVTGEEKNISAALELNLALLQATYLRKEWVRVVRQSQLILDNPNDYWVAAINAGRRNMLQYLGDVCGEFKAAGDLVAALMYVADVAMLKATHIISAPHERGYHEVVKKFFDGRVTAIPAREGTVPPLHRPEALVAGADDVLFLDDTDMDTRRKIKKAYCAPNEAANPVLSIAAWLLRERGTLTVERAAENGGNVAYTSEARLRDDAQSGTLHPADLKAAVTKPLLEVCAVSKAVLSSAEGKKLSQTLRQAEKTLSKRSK

[8] = target: T4, Tyrosyl-tRNA synthetase, putative (Trypanosoma cruzi (strain CL Brener)); experiment: Trypanosoma cruzi tyrosyl tRNA synthetase (TcYRS) SOP; assay type: functional; conditions: 30 µM
[9] = target: Chromo domain-containing protein 1 (Saccharomyces cerevisiae (strain ATCC 204508 / S288c) (Baker's yeast)) (UniProt P32657); experiment: ScCHD-1 Enzyme Inhibition Assay; assay type: functional; conditions: 30 µM; also: in the data most compounds retested in dose-response had high values
Chromo domain-containing protein 1 (Saccharomyces cerevisiae (strain ATCC 204508 / S288c) (Baker's yeast)), sequence (P32657 whole entry, the tested form may be a part): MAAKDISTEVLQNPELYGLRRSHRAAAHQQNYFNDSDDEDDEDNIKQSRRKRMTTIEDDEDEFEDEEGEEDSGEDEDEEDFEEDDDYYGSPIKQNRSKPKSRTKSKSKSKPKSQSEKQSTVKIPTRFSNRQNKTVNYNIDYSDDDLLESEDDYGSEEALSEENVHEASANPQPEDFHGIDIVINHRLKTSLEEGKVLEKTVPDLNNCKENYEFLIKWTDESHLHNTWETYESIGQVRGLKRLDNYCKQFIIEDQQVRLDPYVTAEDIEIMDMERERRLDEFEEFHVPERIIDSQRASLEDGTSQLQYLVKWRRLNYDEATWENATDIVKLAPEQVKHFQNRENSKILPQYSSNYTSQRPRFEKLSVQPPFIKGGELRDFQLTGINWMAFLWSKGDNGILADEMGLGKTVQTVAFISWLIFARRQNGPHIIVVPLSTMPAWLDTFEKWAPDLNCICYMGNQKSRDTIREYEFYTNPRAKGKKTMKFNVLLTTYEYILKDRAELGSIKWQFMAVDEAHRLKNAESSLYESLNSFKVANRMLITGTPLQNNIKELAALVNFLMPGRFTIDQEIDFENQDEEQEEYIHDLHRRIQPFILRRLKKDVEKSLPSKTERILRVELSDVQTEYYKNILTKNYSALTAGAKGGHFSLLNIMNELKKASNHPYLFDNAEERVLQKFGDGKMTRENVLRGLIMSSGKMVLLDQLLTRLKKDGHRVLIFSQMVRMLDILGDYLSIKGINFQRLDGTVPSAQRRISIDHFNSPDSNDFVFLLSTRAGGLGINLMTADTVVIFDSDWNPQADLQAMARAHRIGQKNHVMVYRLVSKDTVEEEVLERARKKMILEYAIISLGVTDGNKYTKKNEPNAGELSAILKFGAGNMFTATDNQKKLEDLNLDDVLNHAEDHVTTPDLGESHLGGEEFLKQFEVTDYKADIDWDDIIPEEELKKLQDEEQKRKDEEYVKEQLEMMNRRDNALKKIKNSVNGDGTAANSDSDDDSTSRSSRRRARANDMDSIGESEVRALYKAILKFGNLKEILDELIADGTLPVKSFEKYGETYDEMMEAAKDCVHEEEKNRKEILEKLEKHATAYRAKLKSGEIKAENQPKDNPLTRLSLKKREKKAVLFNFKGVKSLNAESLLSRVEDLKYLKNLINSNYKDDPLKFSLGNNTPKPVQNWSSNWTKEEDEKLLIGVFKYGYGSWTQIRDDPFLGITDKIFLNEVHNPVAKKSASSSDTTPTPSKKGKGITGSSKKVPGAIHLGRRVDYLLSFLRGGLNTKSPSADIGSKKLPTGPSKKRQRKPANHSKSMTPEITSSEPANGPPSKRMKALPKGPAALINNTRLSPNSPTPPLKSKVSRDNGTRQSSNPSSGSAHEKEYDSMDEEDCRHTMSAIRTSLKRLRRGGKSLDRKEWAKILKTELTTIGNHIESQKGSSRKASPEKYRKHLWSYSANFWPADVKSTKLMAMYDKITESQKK

N/A = experiment: Trypanosoma cruzi proteasome luciferase counter-screen; assay type: functional; conditions: 9.37 µM

SMILES | Percent Effect [1] [%] | Percent Effect [2] [%] | Percent Effect [3] [%] | Percent Effect [4] [%] | Percent Effect (Trypanosoma cruzi) [%] | Percent Effect [5] [%] | Percent Effect [6] [%] | Percent Effect (Homo sapiens) [%] | Percent Effect [7] [%] | Percent Effect [8] [%] | Percent Effect [9] [%] | Percent Effect (N/A)
COc1ccc(CN(Cc2cccnc2)CC2CCCO2)c(OC)c1 (stereo unspecified) | -1.69 | -2.67 | 11.4 | 2.14 | 6.69 | -1.63 | 7.67 | 3.47 | 2.13 | 6.41 | -2.64 | 
O=S(=O)(CCNCc1cccc2c1OCCO2)N1CCOCC1 | 0.589 | 10.8 | -8.76 | 1 | -0.965 | -0.476 | 9.14 | 24.3 | 5.82 | 4.88 | -2.36 | 
O=C(c1ccncc1)N1CCC(c2nc(O)cc(-c3ccncc3)n2)C1 (stereo unspecified) | -4.75 | 21.3 | 0.106 | -1.99 | 0.984 | -2.1 |  | 4.05 | 6.38 | 14.1 | -6.07 | 6.33% and 4.26%
Cc1cc(C)c(CNC(=O)N2CCCC2C(N)=O)c(=O)[nH]1 (stereo unspecified) | -3.77 | 6.33 | 7.27 | 3.83 | -1.95 | 1.5 | 23.5 | 11.6 | 5.21 | 12.7 | -14.7 | 
Cc1ccc(CC(=O)N2CCCC(c3nc(C)cs3)C2)cn1 (stereo unspecified) | -5.58 | -2.7 | -3.92 | 13.4 | -0.0929 | -0.554 | 0.539 | -13.1 | 0.99 | -6.1 | 7.44 | 
Cc1nc(-c2ccsc2)ccc1C(=O)NCCC(=O)N1CCCC1 | -5.91 | 13.2 | -2.05 | 5.21 | 6.2 | 1.15 | 3.34 | -2.2 | -1.47 | 9.76 | -11.3 | 
CC(C)c1nc(C2CCCN2CCc2ccncc2)no1 (stereo unspecified) | -3.81 | 0 | 6.93 | -0.839 | -2.25 | -0.356 | 13 | 27 | 2.91 | -4.88 | -0.507 | 
Cc1cc(C)n(CC(=O)NC(Cc2ccsc2)c2ccccn2)c(=O)n1 (stereo unspecified) | -10.3 | 12.2 | -6.03 | 12.5 | 8.5 | -4.87 | 9.2 | -8.13 | 5.38 | 11.7 | -22.9 | 
CCc1nc(CN2CCCC(NCc3ncc(C(C)(C)C)o3)C2)no1 (stereo unspecified) | -1.05 | 18.2 | 2.6 | -6.25 | 1.27 | 1.05 | 22.6 | -1.65 | 12.4 | 35.3 | -24.7 | 
O=C(CN1CCc2c(ncn2C2CC2)C1)NC1CC1 | -2.66 | -3.8 | -0.272 | 5.53 | -2.56 | 3.66 | 9.09 | 5.09 | 2.08 | 5.06 | -4.23 | 
O=C(NS(=O)(=O)c1ccc2c(c1)OCCO2)c1ccc(Br)cc1F | -3.37 | -13.9 | 13.5 | 1.7 | -2.36 | 1.07 | 12 | -21.1 | -13.5 | -15.2 | -10.5 | 
